Bioassay records deposited in PubChem BioAssay by The Scripps Research Institute Molecular Screening Center.
GPR151 activ – activators of human GPR151 | PathHunter beta-arrestin GPR151 cells, luminescence | activation, % at 11.2 µM | actives 1% (n = 650,000); in the data active = activation above about 4.9%;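 also: 0% = median of compound wells and 100% = cells with positive control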
Target sequence (Q8TDV0 whole entry, looked up): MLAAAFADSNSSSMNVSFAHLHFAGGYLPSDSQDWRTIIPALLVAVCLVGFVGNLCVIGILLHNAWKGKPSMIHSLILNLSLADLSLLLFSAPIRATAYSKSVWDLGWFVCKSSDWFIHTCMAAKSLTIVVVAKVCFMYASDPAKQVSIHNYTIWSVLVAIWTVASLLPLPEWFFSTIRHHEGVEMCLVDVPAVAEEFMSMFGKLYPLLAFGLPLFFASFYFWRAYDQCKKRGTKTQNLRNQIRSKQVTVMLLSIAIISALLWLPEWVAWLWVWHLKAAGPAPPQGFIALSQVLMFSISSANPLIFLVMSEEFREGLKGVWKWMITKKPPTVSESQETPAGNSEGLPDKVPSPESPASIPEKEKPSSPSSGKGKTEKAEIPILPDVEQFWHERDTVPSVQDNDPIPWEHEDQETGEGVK
MITF primary – human MITF inhibition, primary screen | O75030 | AlphaScreen MITF homodimerization, bead proximity signal | inhibition, % at 2.6 µM | actives 0.91% (n = 650,000) | AID 1259374; in the data active = inhibition above about 50%;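 also: 0% = vehicle wells with protein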
TEAD-YAP inh – TEAD-YAP interaction inhibition | actives 1.4% (n = 640,000) | AID 1259422 | inhibition, % at 9.12 µM | HEK-TIYL cells, TEAD-Gal4/YAP UAS-luciferase luminescence; in the data active = inhibition above about 32%;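 also: 0% = median of test compound wells and 100% = reference inhibitor wells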
FBW7 act – human FBW7 E3 ligase activation, primary screen; AlphaScreen FBW7–phospho-cyclin E peptide binding, activator screen; normalized activity (activation), % at 26.1 µM; actives 0.13% (n = 650,000); AID 1259310; in the data active = normalized activity above about 1.9%;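 also: purified mutant Fbw7 with reduced substrate affinity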
GPR151 conf act – confirmation of human GPR151 activators; shares compounds with GPR151 activ; GPR151 PathHunter beta-arrestin cells, luminescence, 90 min; % of EA-reagent control over plate median; activation, % at 11.2 µM; 6,700 tested, under 10 active; AID 1508609;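 active = mean percent activation across replicates above the confirmation screen cutoff of 4.91%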
GPR119 ag – GPR119 activation, counter-screen for GPR151 activators. shares compounds with GPR151 activ. GPR119 PathHunter beta-arrestin cells, luminescence, 90 min; 0 = compound-well median, 100 = enzyme-acceptor control. activation, % at 11.2 µM. actives 0.3% (n = 6,700);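 active = mean percent activation in the counterscreen above 29.09%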;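 also: counterscreen on off-target GPR119 to flag nonselective hits from the GPR151 activator screen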
Numbers without * were called inactive; · = not tested or not shown; ! = not active in a repeat. Rows were chosen to be rich in hits. Some 3.4% of all compounds tested hit in one or more screens of this group.

SMILES	GPR151 activ	MITF primary	TEAD-YAP inh	FBW7 act	GPR151 conf act	GPR119 ag
O=C(NCCCN1CCCC1=O)C1CCC(CNS(=O)(=O)c2ccccc2)CC1 (configuration not stated)	0.8	8.8	2.9	0.0	·	·
COc1cc(OC)cc(C(=O)Nc2cc(C(=O)Nc3ccccc3SC)ccc2N2CC3CC(C2)c2cccc(=O)n2C3)c1 (configuration not stated)	-0.2	4.2	18.4	-0.1	·	·
Cc1ccc(-c2csc(C(C#N)=C3CCCCC3)n2)cc1	5.4*	2.4	-62.2	-0.1	-0.3	-10.4
CC(=O)c1ccc(C(C)(C)C)cc1NC(=O)c1ccc(Cl)cc1	-0.1	4.4	3.2	0.1	·	·
COc1ccc(/C=C2/SC(=S)N(C)C2=O)cc1Br	-0.4	-7.5	7.5	-0.1	·	·
Cc1cccc(CS(=O)(=O)c2ccc(C(=O)N3CCN(c4cc(C)ccc4C)CC3)cc2[N+](=O)[O-])c1	0.3	3.5	6.5	-0.1	·	·
COc1ccc(C=O)cc1OC(=O)c1cccc2ccccc12	10.2*	10.9	-0.7	0.0	-1.2	-14.9
Cc1ccc(C)c(N2CCN(C(=O)c3ccc(S(=O)(=O)c4ccccc4Cl)c([N+](=O)[O-])c3)CC2)c1	1.6	4.5	8.2	-0.3	·	·
Cn1nnnc1SCc1nnc(-c2cccs2)o1	7.6*	2.3	-20.6	0.1	0.7	14.1
NNC(=O)CCCNS(=O)(=O)c1ccc([N+](=O)[O-])cc1	5.7*	-0.3	0.4	-0.1	1.2	6.4
O=C(CSc1nc2[nH]ncc2c(=O)n1-c1ccc(Cl)cc1)Nc1ccc(F)c(F)c1	-0.5	6.8	10.1	0.9	·	·
c1cncc(CNc2nc(N3CCC(N4CCOCC4)CC3)nc3c2ncn3-c2ccsc2)c1	-0.4	8.9	9.1	-0.4	·	·
Cc1ccccc1CSCCNS(=O)(=O)c1ccccc1[N+](=O)[O-]	5.9*	-7.2	0.1	-0.4	0.5	-5.2
O=C(CC1(O)C(=O)N(Cc2ccccc2)c2ccccc21)c1ccccc1 (configuration not stated)	-1.0	5.5	0.9	0.0	·	·
c1cncc(-c2nc(-c3ccncc3)cc(N3CCCCC3)n2)c1	5.2*	13.2	15.9	0.0	-1.1	-8.4
C=CCOc1ccc(CNCCO)cc1OCC	7.6*	5.9	4.3	0.0	-0.7	0.4
CCCn1c(N2CCN(CC(=O)Nc3ccc(C(C)=O)cc3)CC2)nc2ccccc21	-0.3	2.5	3.0	0.1	·	·
C/C(=N/NC(=O)c1cccc(Cl)c1)c1ccc([N+](=O)[O-])o1	5.7*	14.6	-43.2	0.1	-0.1	2.8
COc1cc(OC)nc(Oc2ccccc2/C=N/NC(=O)C(C)C)n1	-1.8	-10.7	-10.9	0.0	·	·
CCC1(c2ccc(F)cc2)NC(=O)N(Cc2ccccc2C#N)C1=O (configuration not stated)	5.7*	-4.0	-3.0	0.0	1.0	12.4
Cc1nc2ccccn2c1C(=O)NCCCN1CCOCC1	4.9*	-3.3	1.2	0.0	-0.4	1.3
CC(=NC1CC(C)(C)NC(C)(C)C1)c1c(C)[nH]n(-c2ccc([N+](=O)[O-])cc2)c1=O	6.3*	0.5	8.9	-0.1	-0.7	-7.3
CCNC(=O)/C(=C\c1ccc(OC)cc1)NC(=O)c1ccc(Br)cc1	5.1*	10.9	6.0	0.1	-0.2	3.3
CC(C)(CO)NCc1ccc(Br)cc1	5.3*	-20.5	6.6	0.0	-1.0	-7.3
O=C(CC1CCCC1)NCc1cc(-c2ccccc2)on1	-1.0	7.1	-1.4	-0.2	·	·
SMILES	GPR151 activ	MITF primary	TEAD-YAP inh	FBW7 act	GPR151 conf act	GPR119 ag
Cc1cccc(NC(=O)CSc2nnc(NC(=O)C(C)(C)C)s2)c1	-0.3	11.9	4.4	0.2	·	·
CCOC(=O)C1CCN(Cc2cccc(OC)c2O)CC1	0.0	19.5	-3.4	0.1	·	·
Cc1cc(-c2nc3cc(Cl)ccc3c(=O)o2)ccc1[N+](=O)[O-]	6.3*	-4.0	-3.5	0.1	-0.2	3.1
COC(=O)c1ccc2c(c1)C1C=CCC1C(c1ccc([N+](=O)[O-])cc1)N2 (configuration not stated)	-0.3	-5.5	-3.6	-0.1	·	·
Cn1c(=O)c2c(nc(Cl)n2Cc2ccc([N+](=O)[O-])cc2)n(C)c1=O	0.3	4.8	5.3	0.0	·	·
COc1cc(Nc2nc(NCCCN3CCCC3=O)c3ncn(CCN4CCCC4=O)c3n2)cc(OC)c1OC	6.5*	3.9	-0.4	-0.2	0.0	-7.5
Cc1ccccc1CN1CCC(N2CCC(C(=O)NCC3CCCO3)CC2)CC1 (configuration not stated)	8.4*	6.1	9.5	0.0	0.5	18.3
O=C(O)c1ccc(S(=O)(=O)c2ccc(F)cc2)c([N+](=O)[O-])c1	-1.0	9.7	-3.9	0.4	·	·
Cn1c(=O)n(C)c2cc(S(=O)(=O)Nc3cccc(C(F)(F)F)c3)ccc21	5.1*	-11.6	0.7	-0.2	-0.6	7.0
FC(F)(F)c1cccc(CNc2ccnc(-c3ccccc3)n2)c1	5.0*!	10.7	37.5*!	-0.1	0.9	-4.5
Cc1cnc(Nc2cccc(N(C)C)c2)nc1NCCN(C(C)C)C(C)C	-1.4	3.2	9.3	-0.1	·	·
CCCCC[C@@H](O)[C@@H](O)C/C=C\C/C=C\C/C=C\CCCC(=O)O	-1.4	2.5	·	·	·	·
COc1ccc(-n2ncc3c(N4CCN(c5ccccc5)CC4)ncnc32)cc1	-0.7	-9.4	-1.1	0.0	·	·
Oc1ccc(CCNc2cc(Nc3ccc(-n4ccnc4)cc3)ncn2)cc1	-1.4	22.9	3.0	0.3	·	·
CCc1noc(C)c1C(=O)OCC(=O)Nc1cc(C)on1	5.3*	15.7	5.0	0.1	1.5	1.9
O=C(Cc1ccccc1[N+](=O)[O-])Nc1ccc2c(c1)OCO2	-1.1	-5.9	-26.6	0.1	·	·
Nc1cc(Cl)ccc1C(=O)OCC(=O)Nc1ccc2c(c1)OCO2	1.4	6.8	-6.2	-0.1	·	·
CC(=O)Nc1ccc(NC(=O)CCCCCCC(=O)Nc2ccc(NC(C)=O)cc2)cc1	0.5	-13.4	-1.2	-0.1	·	·
COc1ccc(OC)c(/C=C2\NC(=O)N(Cc3ccc(Cl)cc3)C2=O)c1	7.9*	7.8	6.0	0.7	0.2	-5.4
